TDP1 cell noCPT: qHTS for Inhibitors of human tyrosyl-DNA phosphodiesterase 1 (TDP1): qHTS in cells in absence of CPT; DT40 Tdp1-/- hTDP1 cells, no CPT, ATP luminescence, 48 h; Potency, µM (titrated, usually from 46.2 µM), most hits filed as inhibitors; actives 15% (n = 420,000); AID 686978, 2013; further: nearly all actives have a fitted effect of over 55% in size
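Luminescent ATP content (CellTiter-Glo) served as the growth readout. Knockout chicken DT40 cells expressing human TDP1 were exposed to compounds without camptothecin for a minimum 48 hr at 37 °C.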
HT1080 IDH1KD tx: toxicity to HT-1080 IDH1 knockdown cells (counter line); AID 686971; HT-1080 IDH1 knockdown viability, ATP luminescence, 48 h; actives 2% (n = 360,000); Potency, µM (titrated, usually from 46.1 µM), most hits filed as cytotoxic
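% activity derives from luminescence (CellTiter-Glo), normalised to DMSO and no-cell wells. HT-1080-IDH1KD cells, 750/well, had 48 h compound exposure at 37 °C.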
HT1080NT lethal: kills 2HG-producing HT-1080-NT fibrosarcoma cells; actives 1.6% (n = 360,000); Potency, µM (series often up to 46.1 µM), most hits filed as cytotoxic; HT-1080-NT fibrosarcoma viability, CellTiter-Glo ATP luminescence, 48 h;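 further: NT is the 2HG producing partner of a matched IDH1 knockdown line; nearly all actives have a fitted effect of over 55% in size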
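Viability by CellTiter-Glo luminescence after 48 h compound exposure at 37C of HT-1080-NT cells (750/well, RPMI, 5% FBS). % activity scaled between DMSO wells and medium-only wells, then curve-fitted and categorized by curve class.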
IL-1B inflam inh: blocks inflammasome-driven IL-1 beta release. THP-1 LPS/ATP IL-1B secretion, AlphaLISA, 16 h; hits give low values. activity change, % at 57.5 µM. actives 4.7% (n = 360,000). AID 743279; in the data active means activity change below about -50%; inconclusive means mostly about -30% to -49%
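Secreted IL-1B measured by AlphaLISA bead assay after 16 h compound exposure of THP-1 cells; compounds (final up to 57.5 uM) added 1 h before LPS (250 ng/mL) and ATP (1.25 mM) stimulation; lower signal means less secretion.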
DT40 TDP1 CPT: DT40-hTDP1 cell growth loss with CPT. actives 12% (n = 420,000). Potency, µM (doses to about 46.2 µM), most hits filed as inhibitors. chicken DT40 Tdp1-/-;hTDP1 cells + 20 nM CPT, ATP luminescence, 48 h; further: nearly all actives have a fitted effect of over 55% in size
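Cell growth measured by CellTiter-Glo luminescence after a minimum 48 h, 37 C compound exposure with 20 nM CPT in Tdp1-knockout DT40 cells stably expressing hTDP1, seeded 400/well; qHTS titration format.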
Hits are given with their value; [ ] = remark or other dose. In the library only some 19% were active in any assay of this set; here they are far more common. Unless noted, the call rests on the fitted dose curve; in most records, active means well fitted curve in the direction sought with a large enough effect; inconclusive means small, poorly fitted or top-dose-only effect, or another doubt; inactive means no such curve, though single readings can be large; an effect the other way counts as inactive or inconclusive.

For CN(Cc1cc2ccccc2[nH]c1=O)C(=O)c1cccs1 the results were TDP1 cell noCPT inactive, HT1080 IDH1KD tx inactive, HT1080NT lethal inactive, IL-1B inflam inh inactive and DT40 TDP1 CPT inactive.
`Cc1nnc(N2CCCC(C(=O)NCc3ccccc3)C2)c2nn(-c3ccccc3)c(C)c12` (centres undefined) gave TDP1 cell noCPT inactive and DT40 TDP1 CPT inactive.
For COc1ccc(CN(C(=O)c2oc3ccc(F)cc3c2C)C2CCS(=O)(=O)C2)cc1 (centres undefined) the results were TDP1 cell noCPT inconclusive, HT1080 IDH1KD tx inactive, HT1080NT lethal inactive, IL-1B inflam inh inactive and DT40 TDP1 CPT inconclusive.
Screening COc1ccc(CNc2nc3ccccc3n2CCN2CCCCC2)cc1 returned TDP1 cell noCPT 20.6µM, HT1080 IDH1KD tx inactive, HT1080NT lethal inactive, IL-1B inflam inh inconclusive and DT40 TDP1 CPT 18.4µM.
`CCOc1cc(C(=O)N/N=C/C2CC=CCC2)cc(OCC)c1OCC` (centres undefined) gave TDP1 cell noCPT inactive, HT1080 IDH1KD tx inactive, HT1080NT lethal inactive, IL-1B inflam inh inactive and DT40 TDP1 CPT inactive.
Screening ON=C1c2ccccc2-c2ccc(F)cc21 returned TDP1 cell noCPT 18µM, HT1080 IDH1KD tx inactive, HT1080NT lethal inactive, IL-1B inflam inh inactive and DT40 TDP1 CPT inconclusive.
CCc1nc2c(OCc3ccccc3)cccn2c1N(C)C(=O)COc1ccccc1 was read as TDP1 cell noCPT inconclusive, HT1080 IDH1KD tx inactive, HT1080NT lethal inactive, IL-1B inflam inh inactive and DT40 TDP1 CPT 23µM.
Screening CS(=O)(=O)Nc1cccc(-c2nc(Nc3ccc(F)cc3)c3ccccc3n2)c1 returned TDP1 cell noCPT 4.11µM and DT40 TDP1 CPT 5.8µM.
O=c1[nH]c(COc2ccc(Cl)cc2Br)nc2ccccc12 was read as TDP1 cell noCPT inconclusive, HT1080 IDH1KD tx inactive, HT1080NT lethal inactive, IL-1B inflam inh inactive and DT40 TDP1 CPT 23µM.
COc1ccccc1N1CCN(C(=O)c2ccc3[nH]c4c(c3c2)CC(C)CC4)CC1 (centres undefined) was read as TDP1 cell noCPT inconclusive, HT1080 IDH1KD tx inconclusive, HT1080NT lethal inconclusive, IL-1B inflam inh -93.6 and DT40 TDP1 CPT 16.4µM.
For Cc1csc2ncnc(NNC(=O)c3ccc(Cl)cc3)c12 the results were TDP1 cell noCPT 10µM, HT1080 IDH1KD tx inconclusive, HT1080NT lethal inactive, IL-1B inflam inh inactive and DT40 TDP1 CPT inconclusive.
OCC[C@H]1C[C@H](O)[C@@H](O)[C@]2(OCc3ccccc32)O1 was read as TDP1 cell noCPT inactive, HT1080 IDH1KD tx inactive, HT1080NT lethal inactive, IL-1B inflam inh inactive and DT40 TDP1 CPT inactive.
`O=C(NC(=S)Nc1ccccc1N1CCCC1)c1ccco1` gave TDP1 cell noCPT inconclusive, HT1080 IDH1KD tx inactive, HT1080NT lethal inactive and DT40 TDP1 CPT inactive.
For CCOc1cc(CNc2ccc(OC)cc2)cc(Br)c1OCC(=O)NC(C)(C)C the results were TDP1 cell noCPT inconclusive, HT1080 IDH1KD tx inactive, HT1080NT lethal inconclusive, IL-1B inflam inh inconclusive and DT40 TDP1 CPT inconclusive.
`COc1cc(C#N)c(NS(=O)(=O)c2ccc3[nH]c(=O)sc3c2)cc1OC` gave TDP1 cell noCPT inactive, HT1080 IDH1KD tx inactive, HT1080NT lethal inactive, IL-1B inflam inh inactive and DT40 TDP1 CPT inactive.
`O=C(CN1C(=O)S/C(=C\C=C\c2ccccc2)C1=O)Nc1cccc(O)c1` gave TDP1 cell noCPT inconclusive, HT1080 IDH1KD tx inconclusive, HT1080NT lethal inconclusive, IL-1B inflam inh -110 and DT40 TDP1 CPT inconclusive.
Screening CC(=O)C[C@H]1c2cc(C(F)(F)F)ccc2S(=O)(=O)N1C1CCCCC1 returned TDP1 cell noCPT 21µM, HT1080 IDH1KD tx inactive, HT1080NT lethal inactive, IL-1B inflam inh inconclusive and DT40 TDP1 CPT 16µM.
`CCC(C)C(=O)Nc1nnc(CCc2ccccc2)s1` (centres undefined) gave TDP1 cell noCPT inconclusive, HT1080 IDH1KD tx inactive, HT1080NT lethal inactive, IL-1B inflam inh inactive and DT40 TDP1 CPT inconclusive.
`O=C(c1ccc2c(c1)OCO2)C1CCCN(Cc2cn[nH]c2-c2cccc(F)c2)C1` (centres undefined) gave TDP1 cell noCPT inconclusive, HT1080 IDH1KD tx inactive, HT1080NT lethal inactive, IL-1B inflam inh -92 and DT40 TDP1 CPT inconclusive.
O=C(CCCO)NNc1c2ccccc2nc2ccccc12 was read as TDP1 cell noCPT inconclusive, HT1080 IDH1KD tx inactive, HT1080NT lethal inactive, IL-1B inflam inh inactive and DT40 TDP1 CPT inactive.
`Cc1cnc(NC(=O)C2(c3ccccc3)CC2)s1` gave TDP1 cell noCPT inconclusive, HT1080 IDH1KD tx inactive, HT1080NT lethal inactive, IL-1B inflam inh inactive and DT40 TDP1 CPT inconclusive.
`Cc1c(-n2c(-c3ccccc3)nc3ccccc3c2=O)c(=O)n(-c2ccccc2)n1C` gave TDP1 cell noCPT inconclusive, HT1080 IDH1KD tx inactive, HT1080NT lethal inactive, IL-1B inflam inh inactive and DT40 TDP1 CPT inconclusive.
Screening Cc1cc2c(cc1C)C(=O)C(=O)N2 returned TDP1 cell noCPT inconclusive, HT1080 IDH1KD tx inactive, HT1080NT lethal inactive, IL-1B inflam inh inactive and DT40 TDP1 CPT inconclusive.
`Cn1c(N)c(C(=O)COC(=O)c2ccc3c(c2)OCCO3)c(=O)n(C)c1=O` gave TDP1 cell noCPT inactive, HT1080 IDH1KD tx inactive, HT1080NT lethal inactive, IL-1B inflam inh inactive and DT40 TDP1 CPT inactive.
Cc1ccccc1N(C(=O)c1snc(C(N)=O)c1N)C(C(=O)NCc1ccccc1)c1ccc(O)cc1 (centres undefined) was read as TDP1 cell noCPT 26µM, HT1080 IDH1KD tx inconclusive, HT1080NT lethal inconclusive, IL-1B inflam inh -100 and DT40 TDP1 CPT 23µM.
`O=c1[nH][nH]c2c1C(c1ccc(F)cc1)OC(CCc1ccccc1)C2` (centres undefined) gave TDP1 cell noCPT inconclusive, HT1080 IDH1KD tx inactive, HT1080NT lethal inactive, IL-1B inflam inh inactive and DT40 TDP1 CPT inconclusive.
For COCC(=O)OCC(=O)Nc1ccccc1-c1ccccc1 the results were TDP1 cell noCPT inactive, HT1080 IDH1KD tx inactive, HT1080NT lethal inactive, IL-1B inflam inh inactive and DT40 TDP1 CPT inactive.
